Shown are actives, neighbours in structure and some others; about 19% of the full set was active somewhere.
Chronic BCR inh: blocks chronic active B-cell receptor signaling. ABC-DLBCL IkBa-CBG/CBR reporter, luminescence ratio, 4 h. 340,000 tested, 0.05% active. Potency, µM (top dose mostly 46.1 µM), actives largely listed as inhibitors. AID 493014; active = well fitted inhibition curve with a large enough effect in the signal ratio, with a control signal flat, not every such curve was filed as active; inconclusive = small, poorly fitted or top-dose-only effect, or effect the other way, or a change in a side signal; the % refers to the signal ratio
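Concentration-response series (up to 46 uM) were applied to TMD8 dual-reporter cells for 4 h at 37C with doxycycline. Green/red ratio, after filter-overlap correction, defined %Activity; red signal alone was normalised to basal cells and zero luminescence.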
DT40 TDP1 CPT: growth inhibition of DT40 Tdp1-/-;hTDP1 cells with camptothecin (screen for TDP1 inhibitors); chicken DT40 Tdp1-/-;hTDP1 cells + 20 nM CPT, ATP luminescence, 48 h; Potency, µM (series often up to 46.2 µM), usual class: inhibitors; 420,000 tested, 12% active; AID 686979; also: nearly all actives have a fitted effect of over 55% in size
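Chicken DT40 Tdp1-/- cells stably complemented with human TDP1 were seeded at 400 cells/well in medium containing 20 nM camptothecin, exposed to pin-transferred compounds, and grown at 37 °C for at least 48 hr. Viability was read as ATP luminescence.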
MCF10A rerep: inducers of DNA re-replication in MCF 10A breast cells; MCF 10A DNA re-replication, Hoechst nuclear intensity, 48 h; Potency, µM (top dose mostly 46.1 µM), usual class: activators; 350,000 tested, 2.9% active; also: nearly all actives have a fitted effect of over 50% in size
IL1B secr inh: blocks inflammasome-driven IL-1 beta release. THP-1 LPS/ATP IL-1B secretion, AlphaLISA, 16 h; active compounds read low. activity change, % at 57.5 µM. 360,000 tested, 4.7% active. AID 743279; in the data active = activity change below about -50%; inconclusive = mostly about -30% to -49%
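Secreted IL-1B measured by AlphaLISA bead assay after 16 h compound exposure of THP-1 cells; compounds (final up to 57.5 uM) added 1 h before LPS (250 ng/mL) and ATP (1.25 mM) stimulation; lower signal means less secretion.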
DT40 TDP1 no CPT: qHTS for Inhibitors of human tyrosyl-DNA phosphodiesterase 1 (TDP1): qHTS in cells in absence of CPT | DT40 Tdp1-/- hTDP1 cells, no CPT, ATP luminescence, 48 h | Potency, µM (doses to about 46.2 µM), most hits filed as inhibitors | 420,000 tested, 15% active | AID 686978, 2013; also: nearly all actives have a fitted effect of over 55% in size
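Readout: luminescence from CellTiter-Glo after 30 min in the dark at RT. Cells: DT40 Tdp1-/- with stable hTDP1, 400/well. Exposure: compounds alone, ≥48 hr, 37 °C.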
SW480 rerep: inducers of DNA re-replication in SW480 colon cancer cells | SW480 DNA re-replication, Hoechst DNA content imaging, 48 h | Potency, µM (doses to about 46.1 µM), usual class: activators | 340,000 tested, 1.8% active; also: nearly all actives have a fitted effect of over 55% in size
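Treated cells incubate 48 hr (37 C, 5% CO2), are stained 40 min with Hoechst, and nuclear fluorescence is enumerated; a rise in nuclei with high DNA signal marks re-replication.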
A number is an active result; i = inactive; ? = inconclusive; nt = no result given. Unless noted, calls follow the shape of the dose curve; as a rule, active = well fitted curve in the direction sought with a large enough effect; inconclusive = small, poorly fitted or top-dose-only effect, or another doubt; inactive = no such curve, though single readings can be large; an effect the other way counts as inactive or inconclusive.

SMILES	Chronic BCR inh	DT40 TDP1 CPT	MCF10A rerep	IL1B secr inh	DT40 TDP1 no CPT	SW480 rerep
C[C@]12CCC(=O)C=C1CCc1ccc(O)cc12	nt	i	nt	nt	i	nt
COc1ccccc1N1CCN(Cc2cc(C)c(C)cc2O)CC1	i	23µM	?	i	21µM	i
CC(=O)Oc1ccc(Cl)c2cccnc12	nt	3.7µM	nt	nt	8.2µM	nt
Cc1nn(CC(=O)N2CCC3(CC2)OCCO3)c(=O)c2cc3ccccc3n12	i	i	i	i	i	i
Cc1ccccc1CN1CCCN(Cc2ccc(Cl)cc2)S1(=O)=O	?	i	i	i	i	i
CCOC(=O)[C@]12Cc3cc(OC)ccc3[C@H]1N(CC(=O)OC)C(=O)c1ccccc12	nt	i	nt	i	i	nt
CC(C)OP(=O)(OC(C)C)C(NCc1ccccc1)c1ccccc1 (configuration not stated)	i	?	i	i	23µM	i
O=C1NC(=O)C(CCc2ccncc2)(Cc2cccc(Cl)c2Cl)C(=O)N1c1ccc(Br)cc1 (configuration not stated)	?	4.61µM	4.61µM	i	5.8µM	11.6µM
CCOC(=O)[C@]12Cc3cc(OC)ccc3[C@H]1N(CC(=O)OC)C(=O)c1cc(OC)ccc12	nt	18µM	nt	-57	6.5µM	nt
COC(=O)C1=C(c2ccc(S(C)(=O)=O)cc2)C[C@@H]2CC[C@H]1N2C(=O)NCc1ccco1	nt	i	i	i	i	i
COc1ccc(-[n+]2c(-c3ccccc3)cc(-c3ccc(C)cc3)cc2-c2ccccc2)cc1	?	2.59µM	?	-93.7	1.16µM	?
CCOc1ccc(C2CC(c3c(O)n(C)c(=O)n(C)c3=O)=NN2)cc1 (configuration not stated)	i	i	i	nt	?	i
CN1CCN(c2ncnc3ccc(Br)cc23)CC1	i	26µM	i	i	?	i
CC1=C2C(=O)C3C(CC=C4CC(O)CCC43C)C2CCC12OC1CC(C)CNC1C2C (configuration not stated)	i	i	i	i	i	i
CCN1C[C@@]2(OC(=O)c3ccccc3NC(C)=O)CCC(OC)[C@@]34C5CC6C(OC)C[C@@](O)(C(CC23)[C@@H]14)C5(O)C6OC (some centres not stated)	nt	i	nt	nt	i	nt
OCc1cccc[n+]1CCc1ccccc1	nt	i	i	i	i	i
[Cl][In]([Cl])[Cl]	nt	?	i	nt	i	i
O=C1NC(=O)C(=Cc2c(Cl)cccc2Cl)C(=O)N1	nt	12µM	?	-58	13µM	?
COc1ccc(C(=O)N2CCOCC2)cc1S(=O)(=O)N1CCC(C)CC1	i	i	i	i	i	i
O=S(=O)(c1ccccc1)N1CCN2CCCC2C1 (configuration not stated)	i	i	i	i	i	i
CCCCC/C=C\C/C=C\C/C=C\C/C=C\CCCC(=O)Nc1ccc(O)cc1	?	27µM	nt	nt	21µM	nt
CCCC1COC(Cn2cncn2)(c2ccc(Cl)cc2Cl)O1 (configuration not stated)	i	?	i	i	?	i
CO[C@H]1C=CCCC=CC(=O)O[C@H]([C@H](C)C(=O)CCCC2CC(=O)NC(=O)C2)C(C)=C[C@@H](C)[C@@H]1O	nt	16µM	nt	i	6.5µM	nt
Cc1cc(OCC(=O)Nc2c(C)n(C)n(-c3ccccc3)c2=O)c2c3c(c(=O)oc2c1)CCC3	i	nt	nt	nt	nt	nt
CCON=O	nt	0.094µM	i	nt	?	0.94µM
SMILES	Chronic BCR inh	DT40 TDP1 CPT	MCF10A rerep	IL1B secr inh	DT40 TDP1 no CPT	SW480 rerep
COc1cc(/C=C/c2nc3ccccc3c(=O)n2-c2ccc(O)cc2)ccc1O	?	?	20.6µM	-65.3	?	?
ClCCN(CCCl)/C(=C\c1ccccc1)c1ccnc2ccccc12	nt	5.6µM	nt	nt	3.5µM	nt
CCCCCn1c(=O)c(C(=O)Nc2cc(C)ccn2)c(O)c2ccccc21	i	7.3µM	i	i	7.3µM	i
COc1ccc(OC)c(C2=NS(=O)(=O)N(C)C(C(=O)Nc3ccc(F)cc3F)=C2)c1	?	16µM	i	i	7.3µM	i
O=C(NC(=C(Cl)Cl)P(=O)(c1ccccc1)c1ccccc1)c1ccccc1	i	?	i	?	i	i
O=C(NC(O)C(Cl)(Cl)Cl)NC(O)C(Cl)(Cl)Cl (configuration not stated)	nt	i	i	nt	i	i
CCOC(=O)c1cc2ccccc2n1C1CCN(Cc2ccccc2)CC1	nt	?	nt	i	16µM	nt
